# Assay results as given in PubChem BioAssay (NCI).
# “And” between values parts separate entries of the source, which are not always exact repeats. Identical values can stand only once. This is part of a sample that, as a whole, favours compounds with a hit. Of some 83,000 tested, about 20% had one in any assay.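 Cell lines were cultured in 96-well plates, exposed to a single compound concentration, and assessed for percent growth 48 hours later.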 The source made the active and inactive calls. Rule for the calls: active = growth percent below 10; inactive = the rest.
# Tested on: HL-60(TB) leukemia
# Test: NCI-60 one-dose screen, 48 h (100 = growth as untreated, 0 = no growth, -100 = all killed)
# Details: 10 µM unless noted
row,SMILES,growth
1,O=c1c2cc(F)ccc2sc2c(Nc3cccnc3)nc3ccccc3c12,88.5% (inactive)
2,CCCCCCCCCCCC[N+]1(CCCCCCCCCCCC)CCCC(C)C1 (stereo unspecified),-79.5% (active)
3,N=C1C(c2nc(-c3ccc(Br)cc3)cs2)=C(O)CN1CC1CCCO1 (stereo unspecified),98.3% (inactive)
4,CCCCCCC(O)(c1ccc(F)cc1)C(CN1CCOCC1)c1ccccc1 (stereo unspecified),30.8% (inactive)
5,CCCCCCCCCCCCCCCCCCOc1cccc(CCOP(=O)(O)OCC[N+](C)(C)C)c1,73.4% (inactive)
6,CC(=O)c1cc2c(N)c(C(=O)Nc3cncc4ccccc34)sc2nc1C,91.6% (inactive)
7,Fc1cc2c(cc1Cl)N(c1ncnc3ccc(-c4cnc5[nH]ncc5c4)cc13)CC2,66.5% (inactive)
8,COc1ccc2nc3ccc(OC)cc3c(SCCCN)c2c1,50.2% (inactive)
9,CCOC(=O)C1=C(C)N=C2Sc3cc(OC(F)(F)F)ccc3N2[C@H]1c1ccccn1,46.9% (inactive)
10,N#Cc1c(Nc2ccccc2)nn2cc(-c3nc4ccccc4s3)c(N)nc12,100% (inactive)
11,CCCCCCCC/C=C\CCCCCCCCOc1ccccc1CCOP(=O)(O)OCC[N+](C)(C)C,-23% (active)
12,CC(=O)Nc1ccc(OC(C)=O)cc1,-9.02% (active) and 104% (inactive)
13,COc1ccc2c(c1)O/C(=C/c1ccc(OCC(=O)c3ccccc3)cc1)C2=O,88.7% (inactive)
14,CNC(=O)c1cccc(-c2ccc3c(N4CCOC[C@@H]4C)nc(N4CCOC[C@@H]4C)nc3n2)c1,28.2% (inactive) and 7.66% (active)
15,O=C(CN1C(=O)NC2NC(=O)NC21)N/N=C/c1ccccc1[N+](=O)[O-] (stereo unspecified),99.2% (inactive)
16,CN(C)CCn1cc(-c2ccc3c(Nc4ccc(CC(=O)Nc5cccc(F)c5)cc4)ncnc3c2)cn1,-55.3% [30 µM] (active)
17,CC(=O)Nc1cccc2cc(O)ccc12,114% (inactive) and 76.6% (inactive) and 104% (inactive)
18,CS(=O)(=O)OCCN(CCOS(C)(=O)=O)c1ccc(/C=N/Nc2ccc([N+](=O)[O-])cc2[N+](=O)[O-])cc1,71.6% (inactive)
19,COc1cccc(C(=O)N(c2ccc(F)c(F)c2)C(C(=O)NC(C)(C)C)c2cc3c(C)cc(C)cc3nc2Cl)c1 (stereo unspecified),63.3% (inactive)
20,Cc1c(C2=NNC(c3ccc4c(c3)OCO4)C2)[n+]([O-])c2ccccc2[n+]1[O-] (stereo unspecified),90.5% (inactive)
21,COc1ccc(Cn2c(Br)c3c(c2Br)-c2nc(NC(=O)c4ccc(OC)cc4)sc2CC3)cc1,75.9% (inactive)
22,CN(C)CCCOc1c(Br)cc(/C=C/C(=O)N(C)CCc2cc(Br)c(OCCCN(C)C)c(Br)c2)cc1Br,81.9% (inactive)
23,O=C(Nc1ccc(-c2nc(-c3cccc(OCCN4CCOCC4)c3)c(-c3ccnc(Br)c3)[nH]2)cc1)c1ccccc1,-41.2% (active)
24,N=C(N)N=Nc1ccc(O)cc1,69% [100 µM] (inactive)
25,CCN1CCN(c2nc(NCCNc3ccnc4cc(Cl)ccc34)c3ccccc3n2)CC1,-67.1% (active)
26,O=C1CCN(Cc2ccccc2)C(=S)N1,86.8% (inactive) and 113% (inactive)
